Compound activity: PubChem BioAssay, National Center for Advancing Translational Sciences (NCATS)
The list is not random: actives were taken first. Their share in the collection is about 3.7%.
FMDV inh = foot and mouth disease virus antiviral activity | FMDV antiviral cell-based qHTS | Potency, µM (top dose mostly 57.9 µM), for the others: at the top dose activity change, negative = inhibition, hits mostly inhibitors | 1.2% of 410,000 active | AID 1159524; calls by dose curve; tested in HEK293T cells; note: read-out not given here; nearly all actives have a fitted effect of over 45% in size
Sm TGR block = S. mansoni TGR enzyme inhibition; Q962Y6; purified TGR, DTNB reduction, TNB absorbance 405 nm; Potency, µM (top dose mostly 114 µM), without a hit: at the top dose activity change, negative = inhibition, usual class: inhibitors; 3% of 360,000 active; AID 485364; note: nearly all actives have a fitted effect of over 60% in size
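TGR 20 nM + NADPH 100 uM (dispensed conc.), cpd preinc 15 min RT; start with NADPH (500 uM addition) then DTNB (15 mM addition). Kinetic TNB absorbance, 405 nm filter. Four-parameter Hill fit across titration.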
RE007 growth inh = less growth of the S. pombe RE007 Vpr strain | S. pombe RE007 Vpr strain, BacTiter-Glo ATP luminescence, 24 h | Potency, µM (titrated, usually from 92.2 µM), for the others: top-dose activity change, negative = less growth, hits mostly inhibitors | 0.21% of 360,000 active; active = well fitted falling curve with a large enough effect; inconclusive = small, poorly fitted or top-dose-only effect; inactive = no such curve, though single readings can be large or run the other way; note: nearly all actives have a fitted effect of over 50% in size
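Fission yeast strain RE007, carrying one chromosomally integrated HIV-1 vpr copy, was seeded at OD 0.01 in PMG+AL medium with 23 nL pinned compound. After 24 h at 30 °C and 99% humidity, viability was read by BacTiter-Glo luminescence.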
TbPYK inhibitor = blocks Trypanosoma brucei pyruvate kinase; TbPYK enzyme, Kinase-Glo Plus ATP luminescence, 45 min; 0.12% of 410,000 active; Potency, µM (titrated, usually from 76.8 µM), for inactives: top-dose activity, negative = inhibition, usual class: inhibitors; Q57TT1; note: nearly all actives have a fitted effect of over 50% in size
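Activity of T. brucei pyruvate kinase was followed by Kinase-Glo Plus luminescence after the enzyme reacted 45 min at room temperature with 130 uM ADP (final) and substrate. Test compounds were added before ADP at multiple concentrations.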
Active calls of the source: *; ? = inconclusive; · = no result shown; ! = not confirmed by another sample. Unless noted, calls come from the whole dose curve; as a rule, active = well fitted curve in the direction sought with a large enough effect; inconclusive = small, poorly fitted or top-dose-only effect, or another doubt; inactive = no such curve, though single readings can be large; an effect the other way counts as inactive or inconclusive. % is set by controls: 0 for no effect and ±100 for the full control effect; potency is the fitted concentration of half-maximal effect.

SMILES	FMDV inh	Sm TGR block	RE007 growth inh	TbPYK inhibitor
COc1ccc(CCNC(=O)c2ccc(CN3CCC(Cc4ccccc4)CC3)cc2)cc1	0%	-7%	-4%	-14%
Cc1noc(C)c1C(=O)NNc1ccc(C(C)C)cc1	-18%	20µM*	14%	-2%
COC(=O)c1sccc1S(=O)(=O)N(CC(=O)Nc1ccccc1C)c1ccc(Cl)cc1	-10%	-1%	·	3%
O=C(CCNc1ccc(F)cc1)c1cccc([N+](=O)[O-])c1	15%	0.5µM*	18µM*	-6%
O=C(NCc1ccc2c(c1)CCN2C(=O)c1ccc(Cl)cc1)c1ccco1	5%	-8%	·	-2%
COc1ccc(-n2c(=O)c3ccccc3n(Cc3cccc(C)c3)c2=O)cc1	-29%	2%	·	5%
Cc1nc2ccccc2n2c(O)c(CC(=O)O)cc12	·	35µM*	-1%	5%
O=C(CCc1nnc2n(Cc3ccccc3Cl)c(=O)c3ccccc3n12)Nc1ccccc1	-4%	0%	·	-1%
O=C(N/N=C/c1ccccc1O)NC12CC3CC(CC(C3)C1)C2	10%	-20%	13%	-9%
Cc1cc2c(c(-c3cnccn3)c1)OC(CNC(=O)c1cc(C(C)C)[nH]n1)C2 (stereo not drawn)	-10%	·	·	·
O=C(c1ccco1)N1CCN(Cc2csc(-c3ccccc3Cl)n2)CC1	-11%	50µM*	?	-2%
Cc1cc(C)c(S(=O)(=O)NCc2ccc3c(c2)CCN3C(=O)c2ccccc2)c(C)c1	?	1%	·	0%
Cn1c(=O)[nH]c(=O)c2[nH]c(N(Cc3ccccc3)Cc3ccccc3)nc21	40µM*	-7%	21%	-8%
COC(=O)c1ccc(N2C(=O)CC(N3CCC(n4c(=O)[nH]c5ccccc54)CC3)C2=O)cc1 (stereo not drawn)	?	35µM*	14µM*	-8%
CCOc1ccc(CN(C)C(=O)[C@H](Cc2ccccc2)NC(=O)OCc2ccccc2)cc1OC	20µM*	-1%	12%	-10%
CCc1ccccc1NC(=O)Cn1nnc(C(=O)OC)c1C(=O)OC	-8%	6%	·	-1%
COc1ccc2c(c1)Cc1sc(NC(C)=O)nc1-2	-15%	56µM*	-13%	?
Cc1ncc2c(c1CNS(=O)(=O)N(C)C)CCN(C(=O)/C=C/c1ccccc1)C2	8%	·	·	·
O=C(COc1cccc(NC(=O)c2cccc([N+](=O)[O-])c2)c1)c1ccc(Br)cc1	20µM*	5%	3%	-1%
CCOc1ccc(C(=O)Nc2cccc(C(=O)O)c2C)cc1Cl	1.8µM*	-3%	-3%	-13%
COC(=O)c1ccccc1NC1=C/C(=N\S(=O)(=O)c2cccs2)c2ccccc2C1=O	2.5µM*	?	-29%	-5%
COc1ccc(CCNC(=O)C(=O)NCC(c2cccs2)S(=O)(=O)c2ccc(F)cc2)cc1 (stereo not drawn)	40µM*	-5%	·	5%
COc1ccc(NC(=O)c2noc3c2CSc2ccccc2-3)cc1Cl	11%	7%	·	5%
CC(C)c1ccc(N2C(=O)C(Cl)=C(N3CCOCC3)C2=O)cc1	-6%	2%	6%	3%
CN=C(NC#N)NCCSCc1csc(N=C(N)N)n1	-18%	·	·	-1%
SMILES	FMDV inh	Sm TGR block	RE007 growth inh	TbPYK inhibitor
CC(C)(C)c1cc(CN2CCN(CCO)CC2)cc(C(C)(C)C)c1O	-2%	2.5µM*	10%	1%
O=c1cc(CN2CCN(Cc3ccccc3)CC2)c2ccc(O)cc2o1	-26%	-23%	-6%	-1%
CC(=NCc1ccco1)c1c(O)n(C)c(=O)n(C)c1=O	-23%	-17%	3%	-14%
CC1CCCN(S(=O)(=O)c2ccc(NC(=O)CNC3CCCC3)cc2)C1 (stereo not drawn)	4%	-1%	-10%	-4%
O=C(NCc1ccco1)c1scc2c1OCCO2	-10%	35µM*	-2%	-12%
CC(C)C(=O)N1CCN(c2nc(-c3ccc(Cl)cc3)cs2)CC1	-13%	32µM*	?	-4%
Cc1ccc(C)c(-n2c(-c3ccc4c(c3)OCO4)n[nH]c2=S)c1	0%	24%	-3%	5µM*
Nc1nc(C(=O)N2CCOCC2)nn1C(=O)c1ccc(Cl)cc1	-21%	35µM*	-15%	-1%
O=C(Cn1nnc(-c2ccccc2F)n1)NCc1ccco1	11%	45µM*	8%	4%
CC[n+]1c(/C=C2\C=C(C)CC(C)C2)sc2ccccc21 (stereo not drawn)	?	40µM*	-26%	-25%
CN(C)c1ncc2nc(-c3ccc(Cl)cc3)c(=O)n(-c3ccccc3)c2n1	-3%	·	·	·
CCS(=O)(=O)c1ncc(Cl)c(C(=O)Nc2ccc(S(=O)(=O)N3CCCC(C)C3)cc2)n1 (stereo not drawn)	10µM*	0.35µM*	8%	-2%
O=C(/C=C/c1ccccc1Cl)c1ccccc(=O)c1O	?	4.5µM*	-16%	-10%
Cc1ncc2c(c1CNC(=O)c1ccc3c(c1)OCO3)CCN(C(=O)c1coc3c1C(=O)CCC3)C2	8%	·	·	·
O=C(Nc1cccnc1)c1ccc(NS(=O)(=O)c2cc([N+](=O)[O-])ccc2Cl)cc1	2%	32µM*	0%	2%
Cc1ccc(Nc2nc(N)nc(CN3CCCCCC3)n2)c(C)c1	-16%	?	-18%	-2%
N#CC(C#N)=C1C=CC=CN1/C(=C\c1ccco1)C(=O)c1ccc(-c2ccccc2)cc1	14µM*	?	-1%	-7%
O=C(CSc1ncnc2sccc12)NCc1ccc2c(c1)OCO2	-13%	-1%	-3%	3%
COc1ccc(OC)c(CNC(=O)CCCn2c(=O)c3cccn3c3cccnc32)c1	-10%	7%	·	-3%
COCCn1c(-c2ccc(-c3ccccc3Cl)o2)nc2c1c(=O)[nH]c(=O)n2CC(C)C	3%	32µM*	-1%	-7%
CCSc1nc2sc3c(c2c2[n+]1CC(CBr)O2)CCCC3 (stereo not drawn)	-27%	45µM*	2%	-1%
COc1ccc2[nH]cc(CCO)c2c1	-4%	·	·	·
O=C(O)CN1C(=O)/C(=C\c2ccc(OC(=O)c3ccco3)cc2)SC1=S	0%	-34%	-2%	4%
CCc1noc(-c2ccc(NCc3ccccc3)c([N+](=O)[O-])c2)n1	19%	-5%	·	-1%
CC(C)(C)CN1CCNC(=O)C1CC(=O)NCCc1ccccc1F (stereo not drawn)	-7%	50µM*	-3%	-4%
CCOC(=O)[C@]12Cc3cc(Cl)ccc3[C@H]1N(Cc1ccccc1)C(=O)c1cc(OC)ccc12	8.9µM*	·	-30%	-2%
